# What was measured:
# [1] = target: Focal adhesion kinase 1 (Homo sapiens) (UniProt Q05397); settings: at 10 µM
# [2] = target: Fibroblast growth factor receptor 1 (Homo sapiens) (UniProt P11362); settings: at 1 µM
# [3] = target: Fibroblast growth factor receptor 1 (Homo sapiens) (UniProt P11362); settings: at 10 µM
# [4] = target: Fibroblast growth factor receptor 2 (Homo sapiens) (UniProt P21802); settings: at 1 µM
# [5] = target: Fibroblast growth factor receptor 2 (Homo sapiens) (UniProt P21802); settings: at 10 µM
# [6] = target: Fibroblast growth factor receptor 3 (Homo sapiens) (UniProt P22607); settings: at 1 µM
# [7] = target: Fibroblast growth factor receptor 3 (Homo sapiens) (UniProt P22607); settings: at 10 µM
# [8] = target: Fibroblast growth factor receptor 4 (Homo sapiens) (UniProt P22455); settings: at 1 µM
# [9] = target: Fibroblast growth factor receptor 4 (Homo sapiens) (UniProt P22455); settings: at 10 µM
# [10] = target: Tyrosine-protein kinase Fer (Homo sapiens) (UniProt P16591); settings: at 1 µM
# [11] = target: Tyrosine-protein kinase Fer (Homo sapiens) (UniProt P16591); settings: at 10 µM
# [12] = target: Tyrosine-protein kinase Fes/Fps (Homo sapiens) (UniProt P07332); settings: at 1 µM
# [13] = target: Tyrosine-protein kinase Fes/Fps (Homo sapiens) (UniProt P07332); settings: at 10 µM
# [14] = target: Tyrosine-protein kinase Fgr (Homo sapiens) (UniProt P09769); settings: at 1 µM
# [15] = target: Tyrosine-protein kinase Fgr (Homo sapiens) (UniProt P09769); settings: at 10 µM
# [16] = target: Vascular endothelial growth factor receptor 1 (Homo sapiens) (UniProt P17948); settings: at 1 µM
# [17] = target: Vascular endothelial growth factor receptor 1 (Homo sapiens) (UniProt P17948); settings: at 10 µM
# [18] = target: Receptor-type tyrosine-protein kinase FLT3 (Homo sapiens) (UniProt P36888); settings: at 1 µM
# [19] = target: Receptor-type tyrosine-protein kinase FLT3 (Homo sapiens) (UniProt P36888); settings: at 10 µM
# [20] = target: Vascular endothelial growth factor receptor 3 (Homo sapiens) (UniProt P35916); settings: at 1 µM
# Sequence of Vascular endothelial growth factor receptor 3 (Homo sapiens) (P35916 whole entry): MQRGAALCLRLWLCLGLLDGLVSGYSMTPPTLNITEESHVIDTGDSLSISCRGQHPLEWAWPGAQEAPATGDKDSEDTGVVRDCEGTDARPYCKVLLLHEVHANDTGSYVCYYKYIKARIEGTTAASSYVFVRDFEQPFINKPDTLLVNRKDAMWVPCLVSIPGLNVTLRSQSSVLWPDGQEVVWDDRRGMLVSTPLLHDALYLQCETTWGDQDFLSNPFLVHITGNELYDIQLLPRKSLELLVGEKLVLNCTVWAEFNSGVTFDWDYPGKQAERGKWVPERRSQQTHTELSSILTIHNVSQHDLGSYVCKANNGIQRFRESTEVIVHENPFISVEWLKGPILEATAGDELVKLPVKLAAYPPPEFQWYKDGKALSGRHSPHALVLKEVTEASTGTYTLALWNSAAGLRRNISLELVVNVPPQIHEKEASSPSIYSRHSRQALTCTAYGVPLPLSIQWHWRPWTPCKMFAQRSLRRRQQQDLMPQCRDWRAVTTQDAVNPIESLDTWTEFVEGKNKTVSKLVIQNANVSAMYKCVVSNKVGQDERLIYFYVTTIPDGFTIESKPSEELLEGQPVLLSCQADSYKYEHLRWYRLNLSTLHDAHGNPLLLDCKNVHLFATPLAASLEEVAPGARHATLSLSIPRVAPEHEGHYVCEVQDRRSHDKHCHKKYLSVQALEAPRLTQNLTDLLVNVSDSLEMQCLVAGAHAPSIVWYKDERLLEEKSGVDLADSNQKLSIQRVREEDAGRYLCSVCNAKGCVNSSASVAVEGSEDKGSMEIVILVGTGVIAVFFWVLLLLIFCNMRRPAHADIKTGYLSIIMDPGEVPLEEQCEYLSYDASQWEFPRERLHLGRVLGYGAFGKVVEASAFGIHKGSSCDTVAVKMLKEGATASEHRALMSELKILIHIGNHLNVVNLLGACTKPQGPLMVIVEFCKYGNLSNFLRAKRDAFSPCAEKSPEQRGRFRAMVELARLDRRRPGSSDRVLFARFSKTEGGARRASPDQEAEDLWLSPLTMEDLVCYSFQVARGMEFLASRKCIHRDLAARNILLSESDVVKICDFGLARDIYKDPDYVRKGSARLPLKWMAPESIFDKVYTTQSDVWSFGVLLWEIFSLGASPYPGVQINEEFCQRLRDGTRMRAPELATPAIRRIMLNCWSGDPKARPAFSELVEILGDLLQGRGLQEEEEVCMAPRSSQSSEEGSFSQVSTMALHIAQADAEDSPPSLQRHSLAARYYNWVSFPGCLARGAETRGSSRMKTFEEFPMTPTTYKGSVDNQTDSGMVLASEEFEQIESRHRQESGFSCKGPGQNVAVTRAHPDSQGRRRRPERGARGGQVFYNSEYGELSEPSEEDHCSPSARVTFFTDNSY
# Sequence of Fibroblast growth factor receptor 3 (Homo sapiens) (P22607 23-806 limits assumed): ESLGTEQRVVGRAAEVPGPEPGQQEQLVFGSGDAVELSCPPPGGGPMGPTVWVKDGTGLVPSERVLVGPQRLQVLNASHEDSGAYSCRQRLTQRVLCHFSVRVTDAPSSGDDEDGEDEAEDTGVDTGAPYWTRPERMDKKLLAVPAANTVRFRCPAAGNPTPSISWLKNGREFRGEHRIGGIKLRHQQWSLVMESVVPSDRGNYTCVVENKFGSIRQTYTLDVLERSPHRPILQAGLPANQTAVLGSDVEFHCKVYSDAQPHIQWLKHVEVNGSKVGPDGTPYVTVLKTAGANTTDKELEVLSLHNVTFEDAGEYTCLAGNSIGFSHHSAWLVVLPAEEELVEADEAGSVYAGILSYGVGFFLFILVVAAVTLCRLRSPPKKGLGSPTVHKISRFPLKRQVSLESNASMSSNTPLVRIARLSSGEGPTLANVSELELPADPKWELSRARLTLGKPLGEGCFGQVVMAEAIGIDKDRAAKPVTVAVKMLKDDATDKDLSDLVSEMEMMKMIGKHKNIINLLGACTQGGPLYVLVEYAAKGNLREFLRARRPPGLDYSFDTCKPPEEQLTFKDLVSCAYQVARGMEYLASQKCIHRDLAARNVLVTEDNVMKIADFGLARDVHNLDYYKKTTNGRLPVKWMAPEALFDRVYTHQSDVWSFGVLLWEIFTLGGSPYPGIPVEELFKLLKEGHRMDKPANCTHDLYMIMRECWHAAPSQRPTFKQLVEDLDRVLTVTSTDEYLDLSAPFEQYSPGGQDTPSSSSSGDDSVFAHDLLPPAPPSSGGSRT
# Sequence of Vascular endothelial growth factor receptor 1 (Homo sapiens) (P17948 whole entry): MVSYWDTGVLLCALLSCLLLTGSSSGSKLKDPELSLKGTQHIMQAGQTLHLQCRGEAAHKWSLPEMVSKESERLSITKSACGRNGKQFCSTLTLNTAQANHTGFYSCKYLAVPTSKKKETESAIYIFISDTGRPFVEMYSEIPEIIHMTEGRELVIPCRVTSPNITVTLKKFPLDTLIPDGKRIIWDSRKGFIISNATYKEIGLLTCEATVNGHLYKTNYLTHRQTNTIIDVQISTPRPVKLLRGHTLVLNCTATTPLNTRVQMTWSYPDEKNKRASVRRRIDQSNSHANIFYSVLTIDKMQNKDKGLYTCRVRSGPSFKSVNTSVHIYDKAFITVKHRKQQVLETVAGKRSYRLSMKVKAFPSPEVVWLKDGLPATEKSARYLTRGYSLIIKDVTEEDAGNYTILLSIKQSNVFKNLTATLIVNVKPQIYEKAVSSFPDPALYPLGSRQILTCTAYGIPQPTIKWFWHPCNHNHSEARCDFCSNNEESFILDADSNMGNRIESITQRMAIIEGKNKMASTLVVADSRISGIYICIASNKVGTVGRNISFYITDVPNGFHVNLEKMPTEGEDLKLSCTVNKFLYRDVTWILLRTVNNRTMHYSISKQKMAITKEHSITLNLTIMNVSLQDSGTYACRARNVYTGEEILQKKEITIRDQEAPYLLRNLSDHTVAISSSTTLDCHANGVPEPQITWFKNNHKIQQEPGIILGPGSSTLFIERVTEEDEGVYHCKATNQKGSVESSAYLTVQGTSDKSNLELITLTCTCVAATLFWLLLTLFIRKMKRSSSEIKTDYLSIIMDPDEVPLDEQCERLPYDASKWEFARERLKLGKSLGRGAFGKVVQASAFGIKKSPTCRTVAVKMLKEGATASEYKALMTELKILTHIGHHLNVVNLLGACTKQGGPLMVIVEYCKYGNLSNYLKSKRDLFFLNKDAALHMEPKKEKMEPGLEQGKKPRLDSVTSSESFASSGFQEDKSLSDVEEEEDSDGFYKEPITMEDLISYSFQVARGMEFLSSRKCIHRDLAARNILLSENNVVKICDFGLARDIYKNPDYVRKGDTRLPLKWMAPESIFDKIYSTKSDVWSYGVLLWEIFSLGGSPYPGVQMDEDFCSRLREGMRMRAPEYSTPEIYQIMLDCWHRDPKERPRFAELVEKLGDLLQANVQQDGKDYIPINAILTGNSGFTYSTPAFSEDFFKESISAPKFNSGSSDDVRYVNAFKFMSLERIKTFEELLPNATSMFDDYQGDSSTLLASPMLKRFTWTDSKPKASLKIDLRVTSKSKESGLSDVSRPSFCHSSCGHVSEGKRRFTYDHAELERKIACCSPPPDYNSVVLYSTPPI
# Sequence of Fibroblast growth factor receptor 4 (Homo sapiens) (P22455 22-802 limits assumed): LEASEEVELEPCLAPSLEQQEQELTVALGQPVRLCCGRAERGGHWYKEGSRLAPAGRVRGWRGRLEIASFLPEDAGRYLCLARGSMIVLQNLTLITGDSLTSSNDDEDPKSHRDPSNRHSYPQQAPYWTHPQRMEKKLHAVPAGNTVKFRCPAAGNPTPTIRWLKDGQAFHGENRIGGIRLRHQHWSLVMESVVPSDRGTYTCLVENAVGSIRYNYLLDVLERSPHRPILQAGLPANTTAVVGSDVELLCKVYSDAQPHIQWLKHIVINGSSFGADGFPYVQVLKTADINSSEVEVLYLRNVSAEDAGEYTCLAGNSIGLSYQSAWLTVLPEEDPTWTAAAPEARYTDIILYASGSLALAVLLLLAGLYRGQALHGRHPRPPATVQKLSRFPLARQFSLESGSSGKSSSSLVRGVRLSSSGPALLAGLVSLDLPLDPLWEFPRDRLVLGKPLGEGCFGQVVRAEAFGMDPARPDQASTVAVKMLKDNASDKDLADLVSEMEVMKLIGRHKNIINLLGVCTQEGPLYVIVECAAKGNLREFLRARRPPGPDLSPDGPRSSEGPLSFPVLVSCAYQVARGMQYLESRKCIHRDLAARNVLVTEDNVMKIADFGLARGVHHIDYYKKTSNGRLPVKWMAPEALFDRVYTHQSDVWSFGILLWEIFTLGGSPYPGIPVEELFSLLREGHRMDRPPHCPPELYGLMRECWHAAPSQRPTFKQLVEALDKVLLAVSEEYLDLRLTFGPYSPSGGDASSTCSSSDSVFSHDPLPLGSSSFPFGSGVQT
# Sequence of Tyrosine-protein kinase Fer (Homo sapiens) (P16591 whole entry, looked up): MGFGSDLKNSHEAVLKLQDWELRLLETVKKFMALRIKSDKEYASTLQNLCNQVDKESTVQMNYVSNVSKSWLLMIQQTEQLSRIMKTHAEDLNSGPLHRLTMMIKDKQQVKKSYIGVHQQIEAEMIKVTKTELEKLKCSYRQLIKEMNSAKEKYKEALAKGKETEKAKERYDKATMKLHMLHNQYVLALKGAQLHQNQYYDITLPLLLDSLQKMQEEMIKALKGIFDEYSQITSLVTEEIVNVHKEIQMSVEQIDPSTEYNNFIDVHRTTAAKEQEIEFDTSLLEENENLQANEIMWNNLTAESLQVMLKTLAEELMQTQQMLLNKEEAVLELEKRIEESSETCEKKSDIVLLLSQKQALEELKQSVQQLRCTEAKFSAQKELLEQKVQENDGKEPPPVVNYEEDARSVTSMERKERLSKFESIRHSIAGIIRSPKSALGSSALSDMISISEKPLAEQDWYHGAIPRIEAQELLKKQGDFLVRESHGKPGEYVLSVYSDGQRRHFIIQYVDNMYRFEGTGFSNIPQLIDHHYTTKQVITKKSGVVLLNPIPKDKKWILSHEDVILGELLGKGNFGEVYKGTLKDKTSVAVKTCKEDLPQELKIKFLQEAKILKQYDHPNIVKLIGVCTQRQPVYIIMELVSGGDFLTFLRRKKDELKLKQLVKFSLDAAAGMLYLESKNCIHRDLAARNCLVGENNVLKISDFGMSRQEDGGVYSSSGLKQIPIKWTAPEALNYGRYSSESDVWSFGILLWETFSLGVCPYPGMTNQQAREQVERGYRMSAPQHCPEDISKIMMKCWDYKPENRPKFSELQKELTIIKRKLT
Compound,residual activity [1],residual activity [2],residual activity [3],residual activity [4],residual activity [5],residual activity [6],residual activity [7],residual activity [8],residual activity [9],residual activity [10],residual activity [11],residual activity [12],residual activity [13],residual activity [14],residual activity [15],residual activity [16],residual activity [17],residual activity [18],residual activity [19],residual activity [20]
O=c1cc(-c2cccc3c2Sc2ccccc2S3)oc(N2CCOCC2)c1,116%,120%,95%,106%,81%,112%,84%,104%,88%,115%,83%,94%,96%,99%,93%,95%,85%,85%,83%,97%
O=C1NC(=O)c2c1c1c3ccccc3[nH]c1c1[nH]c3cc(Br)ccc3c21,95%,90%,57%,99%,82%,104%,88%,94%,90%,103%,86%,100%,96%,100%,91%,30%,17%,41%,27%,4%
O=C(Nc1cccc(Nc2cc(Nc3cccc(C(F)(F)F)c3)ncn2)c1)C1CC1,79%,97%,58%,94%,101%,112%,111%,90%,90%,112%,92%,113%,86%,90%,81%,99%,61%,108%,128%,97%
CNc1cc2c(Nc3cccc(Br)c3)ncnc2cn1,82%,102%,66%,89%,88%,90%,100%,109%,86%,105%,90%,116%,92%,73%,60%,87%,58%,119%,107%,87%
O=C(Nc1cccc(Nc2nccc(Nc3cccc(C(F)(F)F)c3)n2)c1)C1CC1,10%,69%,8%,99%,37%,83%,91%,108%,63%,124%,59%,84%,68%,59%,67%,59%,6%,45%,3%,55%
CC(C)n1cnc2c(NCc3ccccc3)nc(NCCCO)nc21,57%,104%,65%,111%,87%,111%,93%,104%,81%,102%,103%,94%,51%,103%,103%,94%,87%,89%,78%,87%
Nc1nc(Nc2ccc(S(N)(=O)=O)cc2)nn1C(=S)Nc1c(F)cccc1F,-1%,1%,-1%,1%,-1%,3%,0%,71%,23%,23%,1%,2%,1%,9%,1%,0%,-1%,2%,1%,0%
O=C1c2ccccc2-[n+]2ccc3c([nH]c4ccccc43)c21,90%,100%,78%,107%,84%,96%,114%,109%,97%,92%,90%,89%,88%,92%,85%,79%,67%,87%,52%,76%
Ic1cccc(CSc2nnc(-c3ccncc3)o2)c1,90%,98%,71%,99%,82%,106%,93%,112%,98%,93%,100%,88%,92%,80%,81%,26%,19%,30%,19%,22%
Cn1nc2c3c(cccc31)C(=O)c1ccccc1-2,65%,110%,66%,103%,76%,112%,77%,90%,88%,87%,76%,98%,94%,98%,89%,75%,52%,50%,20%,57%
O=C1NC(=O)/C(=C\c2ccc3nccnc3c2)S1,83%,113%,91%,98%,101%,96%,104%,119%,88%,110%,94%,108%,85%,107%,89%,88%,78%,94%,76%,98%
Cc1ccc(NC2=CC(=O)c3sc(C)nc3C2=O)cc1,99%,106%,112%,100%,92%,107%,118%,101%,90%,92%,96%,97%,104%,90%,109%,96%,91%,85%,81%,95%
Oc1n[nH]c2nnc(-c3c(-c4ccccc4)nn4ccccc34)cc12,91%,108%,92%,95%,91%,97%,102%,115%,90%,96%,91%,92%,108%,89%,95%,86%,80%,76%,63%,89%
Cc1cc(Nc2nc(-c3ccccc3)nc3ccccc23)n[nH]1,7%,4%,2%,24%,2%,34%,4%,106%,72%,43%,6%,58%,21%,18%,2%,0%,1%,2%,1%,0%
O=C1NC(=O)/C(=C/c2ccc3c(c2)OC(F)(F)O3)S1,95%,116%,99%,92%,101%,111%,112%,116%,94%,107%,86%,128%,90%,105%,101%,92%,85%,89%,83%,98%
CCOc1cc2ncnc(Nc3cccc(Br)c3)c2cc1OCC,79%,66%,18%,98%,88%,92%,85%,111%,92%,116%,85%,112%,80%,54%,10%,54%,6%,101%,40%,36%
Cn1cc(/C=C2\C(=O)Nc3ccc(S(N)(=O)=O)cc32)c2ccccc21,42%,19%,5%,10%,3%,17%,14%,118%,69%,35%,9%,40%,15%,9%,10%,22%,9%,1%,-1%,11%
Oc1c2ccccc2c2c3c(cccc13)N=N2,9%,39%,4%,52%,12%,72%,40%,110%,89%,75%,51%,34%,6%,75%,38%,26%,2%,6%,1%,2%
CCC(=O)Nc1ccc2ncnc(Nc3cccc(Br)c3)c2c1,95%,108%,84%,105%,99%,118%,123%,120%,100%,106%,91%,115%,78%,102%,76%,86%,83%,120%,107%,85%
COc1ccc(OC)c2c(=S)c3ccccc3[nH]c12,108%,116%,82%,97%,85%,129%,113%,112%,88%,98%,92%,89%,103%,94%,99%,90%,77%,83%,73%,89%
COc1cccc(-c2cc(=O)c3ccccc3o2)c1N,116%,143%,105%,102%,92%,100%,99%,128%,98%,107%,101%,94%,107%,97%,100%,101%,92%,87%,85%,95%
COc1cc2ncnc(N3CCN(C(=O)Nc4ccc(Oc5ccccc5)cc4)CC3)c2cc1OC,76%,90%,89%,105%,102%,115%,99%,120%,105%,104%,88%,98%,86%,96%,97%,56%,21%,37%,18%,31%
Cn1cnc2cc3c(Nc4cccc(Br)c4)ncnc3cc21,93%,74%,43%,92%,89%,102%,97%,127%,96%,115%,93%,132%,83%,63%,35%,43%,18%,113%,58%,40%
CCN(CC)CCCCN1c2ccccc2Oc2ccc(Cl)cc21,108%,113%,82%,108%,112%,110%,99%,129%,90%,117%,102%,129%,88%,111%,95%,115%,112%,98%,74%,96%
CC[n+]1c(/C=C/N(C)c2ccccc2)n(-c2ccccc2)c2ccc(-c3nc4ccccc4s3)cc21,80%,99%,55%,93%,123%,105%,104%,101%,84%,116%,59%,121%,105%,98%,88%,105%,83%,77%,26%,89%
Oc1ccc(-c2nc(-c3ccc(F)cc3)c(-c3ccncc3)[nH]2)cc1,113%,112%,41%,115%,87%,121%,88%,114%,96%,102%,93%,107%,99%,93%,40%,83%,26%,87%,85%,90%
COc1ccc(CNc2nc(N(CCO)CCO)nc3c2ncn3C(C)C)cc1,64%,89%,67%,101%,80%,103%,109%,116%,104%,91%,86%,62%,23%,77%,85%,88%,55%,85%,74%,62%
